Screens: PubChem, several laboratories
Rce1 inhib – inhibitors of yeast Ras-converting enzyme | yeast membranes, quenched prenylated peptide cleavage fluorescence | AID 2563 | calls only | 0.27% of 290,000 active;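 active = fall in fluorescence gain of 50% or more versus controls, with final raw signal at or below 3038400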;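 note: plate controls were neutral control wells for no effect and wells lacking membranes for full effect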
Target sequence (Q03530 whole entry, looked up): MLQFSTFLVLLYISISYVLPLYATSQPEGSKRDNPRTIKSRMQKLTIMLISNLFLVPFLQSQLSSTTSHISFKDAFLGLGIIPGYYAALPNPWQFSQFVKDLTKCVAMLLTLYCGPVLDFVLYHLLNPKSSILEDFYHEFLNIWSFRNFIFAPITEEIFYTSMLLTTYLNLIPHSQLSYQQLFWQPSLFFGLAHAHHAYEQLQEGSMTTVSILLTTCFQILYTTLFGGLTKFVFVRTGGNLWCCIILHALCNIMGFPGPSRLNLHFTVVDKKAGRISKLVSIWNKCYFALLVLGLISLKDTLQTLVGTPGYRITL
PLCg1 inh – PLC-gamma1 (human) inhibition, primary screen; P19174; purified PLC-gamma1, fluorogenic substrate, fluorescence; inhibition, % at 12.2 µM; 0.84% of 370,000 active; AID 720700; in the data active = inhibition above about 9.5%
PLC-beta3 inh – blocks human PLC-beta3 enzyme activity. Q01970. Purified PLC-beta3, fluorogenic substrate, fluorescence. inhibition, % at 12.2 µM. 0.18% of 370,000 active; in the data active = inhibition above about 11%;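 note: 0% = median of compound wells on plate and 100% = full blocker control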
ADAM10 inh – inhibits human ADAM10 | O14672 | recombinant ADAM10, EDANS/DABCYL FRET peptide cleavage, 3 h | inhibition, % at 7 µM | 0.62% of 370,000 active | AID 720582;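 active = inhibition above a per-campaign cutoff equal to the mean of compounds falling between control-based bounds plus 3 SD, cut at about 20% in these data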;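 note: 0% = DMSO wells while the 100% control is not disclosed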
ADAM17 inh – ADAM17 inhibition, QFRET primary screen; recombinant ADAM17, EDANS/DABCYL FRET peptide cleavage; inhibition, % at 6.95 µM; 0.83% of 370,000 active; AID 720648;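 active = inhibition above the mean of compounds lying between control limits plus 3 SD, set per campaign, cut at about 8.5% in these data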;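 note: 0% = DMSO-only wells as the low control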
* = called active by the depositor; i = inactive; . = no result shown; + = active, no number. Compounds with a hit are over-represented: about 2.1% of the library has one in this group of screens.

SMILES | Rce1 inhib | PLCg1 inh | PLC-beta3 inh | ADAM10 inh | ADAM17 inh
CCOc1ccc(-n2c(SCc3ccc([N+](=O)[O-])cc3)nnc2-c2ccc(OC)cc2)cc1 | + | 1 | 1 | 7 | 5
NC(=NCCc1c[nH]c2ccccc12)NS(=O)(=O)c1ccc(F)cc1 | i | 4 | -1 | 0 | -1
O=C1NC(Cc2ccc(O)cc2)c2nc3ccccc3c(=O)n2-c2cc(Cl)ccc21 (configuration not stated) | . | -2 | 1 | -10 | 2
CCOc1ccc(N(CC(=O)NC2CC3CCC2C3)S(=O)(=O)c2ccccc2)cc1 (configuration not stated) | + | 3 | 2 | 3 | 0
Cc1cccc(CC(=O)N2CCCC2)c1 | i | -2 | -8 | 1 | -4
O=C(O/N=C\c1ccc(N2CCCCC2)c([N+](=O)[O-])c1)c1cccc(C(F)(F)F)c1 | + | 1 | -5 | 4 | -1
CCOC(=O)c1cnc(SC)nc1Oc1cccc(NC(=O)c2cccc(Cl)c2Cl)c1 | i | -8 | -1 | 4 | -3
CN=C(Nc1ccc(Cl)cc1)c1ccc(C(F)(F)F)cc1 | i | 15* | 5 | 13 | 3
O=C1NC2(CCCCCC2)C(=O)N1Cc1ccccc1Cl | i | 0 | -6 | -13 | -6
O=C(O)CCC(=O)NNC(=O)CCC1CCCCC1 | i | -1 | 3 | -4 | 2
O=C(CN1CCOCC1)Nc1cccc(S(=O)(=O)N2CCCCCC2)c1 | i | 7 | 2 | 8 | 1
O=C(Nc1ccc(S(=O)(=O)N2CCCC2)cc1)c1c(F)cccc1F | i | 2 | -3 | -4 | -1
C=CCn1c(N2CCCCCC2)nc2c1c(=O)n(C)c(=O)n2C | + | . | . | . | .
COc1ccccc1-c1nnc2sc(-c3ccc(N(C)C)cc3)nn12 | + | -35 | -52 | -114 | -29
COc1nc(NCc2ccco2)nc(N2CCC(C)CC2)n1 | i | 2 | 3 | 4 | 0
COC(=O)CCC(NS(=O)(=O)OCC(Cl)(Cl)Cl)c1ccccc1 (configuration not stated) | i | 0 | 1 | 2 | -3
COCCCNC(=S)NCCNc1nc2cc(C)cc(C)c2cc1C#N | + | -81 | -124 | -244 | -88
O=C(O)c1ccc(Nc2nc3ccc(Cl)cc3[nH]2)cc1 | + | -2 | 0 | 1 | 1
COC(=O)c1c(NC(=O)Cn2nc(C(F)F)cc2C(F)F)sc(C)c1C | i | 2 | 0 | 13 | 3
CN(c1ccccc1)c1ccc(/C=N/NC(=O)CC#N)cc1 | + | -397 | i | -61 | -23
C[C@@H]1CN([C@H](C)CO)C(=O)c2cc(NC(=O)Nc3ccc(C(F)(F)F)cc3)ccc2O[C@H]1CN(C)S(=O)(=O)c1ccc(Cl)cc1 | . | 1 | 0 | 25* | 8
CC(c1ccco1)N(C(=O)c1cccc(Br)c1)c1ccccn1 (configuration not stated) | i | -3 | -3 | 0 | -4
CCn1c(COc2ccccc2)nnc1SCc1ccc(C#N)cc1 | i | 9.6* | 6 | 13 | 1
COc1ccc(-n2nc(C(=O)NCC(=O)NCc3ccc(F)cc3)c3ccccc3c2=O)cc1 | + | -59 | -70 | -1 | -2
C=CCN1CCN(C(=O)c2cc3c(s2)CCC(CC)C3)CC1 (configuration not stated) | i | 9.7* | 1 | 1 | 4
SMILES | Rce1 inhib | PLCg1 inh | PLC-beta3 inh | ADAM10 inh | ADAM17 inh
CC(C)CC1NC(=O)c2cc(Cl)ccc2-n2c1nc1ccc(F)cc1c2=O (configuration not stated) | . | -4 | -2 | -16 | -8
C/C(CC(=O)Nc1ccc(Cl)cc1C(F)(F)F)=N\NC(=O)c1cccs1 | i | -1 | -12 | 5 | 2
COc1ccc(NS(=O)(=O)c2cc(C)ccc2OC)cc1OC | i | -3 | 0 | 5 | -2
O=C(CN1CCN(c2ccc(F)cc2)CC1)c1ccc(O)cc1O | i | 0 | -6 | -6 | 0
Cc1ccc(NCc2nnc(SCC(=O)c3ccccc3)n2Cc2ccco2)c(C)c1 | i | -3 | -9 | 29* | 0
COC(C/C=C\C(=O)[C@H](C)OCc1ccccc1)OC | + | -3 | -5 | -10 | -3
CCC(Oc1ccccc1C)C(=O)N1CCCN(C)CC1 (configuration not stated) | i | 4 | -5 | -1 | -9
CCN1CCN(Cc2ccc(NC(=O)c3cc(NC(=O)C(=O)c4c[nH]c5ccccc45)cc(OC)c3)cc2C(F)(F)F)CC1 | i | -13 | -20 | 22* | 9.0*
Cn1cnc(C(=O)NCc2ccc(CNC(=O)OC(C)(C)C)cc2)c1C(=O)NCc1ccc(CNC(=O)OC(C)(C)C)cc1 | . | 7 | 1 | 21* | 11*
Cc1cccc(O)c1C | . | 5 | -1 | -13 | -1
CCOc1nc2cccc(C(=O)O)c2n1Cc1ccc(-c2ccccc2-c2nn[nH]n2)cc1 | . | -3 | 1 | -9 | 1
CC(C)N1C(=O)c2ccccc2NC(=O)C1C(=O)NCc1cccc(C(F)(F)F)c1 (configuration not stated) | . | -4 | -2 | -4 | -6
CC(C)C[C@H](NC(=O)c1nc[nH]c1C(=O)N[C@@H](CC(C)C)C(=O)OC(C)(C)C)C(=O)OC(C)(C)C | i | 9 | 8 | 11 | 9.5*
